Screening results from PubChem BioAssay.
The list is not random: actives were taken first. Their share in the collection is about 0.88%.
TRHR enhancer = qHTS for Small Molecule Agonists and Allosteric Enhancers of Human TRH Receptor: Primary Screen for Enhancers; actives 0.66% (n = 360,000); TRHR cells, fluo-8 calcium fluorescence, EC20 TRH enhancement; enhancement, % at 2 µM; in the data active means enhancement above about 30%; further: 0% is about no effect
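Enhancer read-out: after compound pinning and an initial kinetic agonist-mode read, an EC20 of TRH (10 nM final) was injected and fluo-8 calcium signal (Ex 480/Em 530) followed at 1 s/cycle for 100 cycles in TRHR-expressing cells.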
IL2 activator = qHTS of IL-2 Activators; IL-2 activation reporter assay, cell-based qHTS; stimulated with anti-CD3/CD4/CD28 beads; in transgenic mouse T cells; activation, % (series mostly up to about 46 µM); actives 0.065% (n = 360,000); AID 652025, 2013; in the data active means activation above about 50%; inconclusive means mostly about 30% to 49%; further: 0% is about no effect
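Unstimulated transgenic mouse T cells preincubated 60 min with compound, then stimulated with anti-CD3/anti-CD4-coated beads plus anti-CD28 for 18 h at 37 degrees C. IL-2 response read as EGFP and DsRed fluorescence by plate cytometry.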
TRHR ag = qHTS for Small Molecule Agonists and Allosteric Enhancers of Human TRH Receptor: Primary Screen for Agonists. activation, % at 2 µM. TRHR cells, calcium flux fluo-8, FDSS agonist mode. actives 0.18% (n = 360,000). Thyrotropin-releasing hormone receptor (Homo sapiens), P34981; in the data active means activation above about 30%; further: 0% is about no effect
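Fluo-8-loaded TRHR cells; 10 s baseline, compound added, kinetic Ca2+ fluorescence read 1/s, agonist mode.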
Epigenetic reg = Quantitative High-Throughput Screen for Regulators of Epigenetic Control | actives 0.2% (n = 280,000) | murine LDR cells, GFP reporter derepression, 30 h | Potency, µM (doses to about 53.9 µM), without a hit: top-dose GFP activation, hits mostly activators | AID 1865, 2009; further: potency means the concentration at half of the fitted maximal effect; % of control where 0% means no effect; nearly all actives have a fitted effect of over 60% in size
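Murine LDR cells bearing a silenced CMV-driven GFP reporter were exposed to compound for 30 h at 37 C. After PBS washes, GFP-positive cells (20-120 um objects) counted by laser-scanning microplate cytometry.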
MBNL1-CUG inh = qHTS Assay for Inhibitors of MBNL1-poly(CUG) RNA binding | Muscleblind-like protein 1 (Homo sapiens), Q9NR56 | TR-FRET MBNL1-His/biotin-(CUG)12 binding, 665/545 ratio | Potency, µM (titrated, usually from 57.5 µM), inactives show top-dose activity change, negative = inhibition, usual class: inhibitors | actives 0.036% (n = 280,000) | AID 2675, 2010; active means well fitted inhibition curve with a large enough effect in the signal ratio, with a control signal flat, not every such curve was filed as active; inconclusive means small, poorly fitted or top-dose-only effect, or effect the other way, or a change in a side signal; inactive means no such curve, though single readings can be large or run the other way; the % refers to the signal ratio; further: potency means the concentration at half of the fitted maximal effect; on the % scale 0 is the no-effect control and ±100 the full control effect
Target sequence (Q9NR56 whole entry, looked up): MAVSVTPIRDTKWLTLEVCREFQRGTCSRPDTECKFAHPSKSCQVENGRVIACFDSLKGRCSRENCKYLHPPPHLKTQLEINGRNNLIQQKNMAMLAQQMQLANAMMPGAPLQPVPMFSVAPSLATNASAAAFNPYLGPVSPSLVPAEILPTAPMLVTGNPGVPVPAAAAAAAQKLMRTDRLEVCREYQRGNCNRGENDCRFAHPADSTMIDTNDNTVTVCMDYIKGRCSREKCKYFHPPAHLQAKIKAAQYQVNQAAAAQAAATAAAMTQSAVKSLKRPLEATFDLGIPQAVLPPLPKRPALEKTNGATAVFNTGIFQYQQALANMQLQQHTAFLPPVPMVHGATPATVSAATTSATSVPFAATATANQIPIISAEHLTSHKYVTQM
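Ratiometric TR-FRET (665 over 545 nm, excitation 340 nm) tracks disruption of MBNL1-His/biotin-(CUG)12 complex after 60 min at room temperature, with compounds at 92 nM to 58 uM final.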
CBFb-RUNX1 inh = qHTS Assay for Compounds Blocking the Interaction Between CBF-beta and RUNX1 for the Treatment of Acute Myeloid Leukemia; Runt-related transcription factor 1 (Homo sapiens) + Core-binding factor subunit beta …; AlphaScreen CBFb-His/RUNX1-biotin binding, biochemical; Potency, µM (highest dose often 59.8 µM), inactives show at the highest dose activity, negative = inhibition, hits mostly inhibitors; 230,000 tested, under 10 active; further: % of control where 0% means no effect
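AlphaScreen proximity signal reports loss of binding between His-tagged CBF-beta and biotin-labelled RUNX1, each at 30 nM. Proteins are pre-associated for 20 minutes, compounds added for 15 minutes, then beads for 90 minutes, all at ambient temperature.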
* marks the source's active call; other numbers are inactive results; ! = not confirmed by another sample. Unless noted, the call rests on the fitted dose curve; in most records, active means well fitted curve in the direction sought with a large enough effect; inconclusive means small, poorly fitted or top-dose-only effect, or another doubt; inactive means no such curve, though single readings can be large; an effect the other way counts as inactive or inconclusive.

What do the screens show for `Cc1sc2ncn(CC(=O)N3CCN(c4ccccc4F)CC3)c(=O)c2c1S(=O)(=O)N1CCN(c2ncccn2)CC1`?
TRHR enhancer: 10; TRHR ag: -1; Epigenetic reg: -1%

How did CC(C)(C)c1ccc(/C=C2\Oc3cc(O)ccc3C2=O)cc1 do in these assays?
TRHR enhancer: -5; IL2 activator: -1; TRHR ag: 15; MBNL1-CUG inh: 0%

What do the screens show for `COC(=O)c1sc2cc(C(F)(F)F)cnc2c1-c1ccccn1`?
TRHR enhancer: 31*; IL2 activator: -4; TRHR ag: 0; Epigenetic reg: 0%; MBNL1-CUG inh: 17%; CBFb-RUNX1 inh: 10%

How did COc1ccc(CCn2c(=N)c(S(=O)(=O)c3ccc(Cl)cc3)cc3c(=O)n4ccccc4nc32)cc1 do in these assays?
TRHR enhancer: 4; IL2 activator: 80*; TRHR ag: 0; MBNL1-CUG inh: -7%

What do the screens show for `CCOC(=O)c1cccc(NC(=O)NC2COc3ccccc3C2)c1` (stereo unspecified)?
TRHR enhancer: 3; TRHR ag: 0; Epigenetic reg: 5%

What do the screens show for `COc1cccc(-c2nnc3n2N=C(c2ccc(OC)cc2OC)CS3)c1`?
CBFb-RUNX1 inh: -19%

How did CC(=O)c1sc2nsc(SCCN3CCOCC3)c2c1N do in these assays?
TRHR enhancer: -13; IL2 activator: -2; TRHR ag: 0; Epigenetic reg: 4%; MBNL1-CUG inh: inconclusive; CBFb-RUNX1 inh: -6%

What do the screens show for `COc1ccc(Cl)cc1NC(=S)NCc1ccccn1`?
TRHR enhancer: 31*; IL2 activator: -1; TRHR ag: 0; Epigenetic reg: -1%; MBNL1-CUG inh: inconclusive; CBFb-RUNX1 inh: -14%

How did CCCCCCc1cc2cc(-c3nnc(-c4cc(OC)c(OC)c(OC)c4)o3)c(=O)oc2cc1O do in these assays?
TRHR enhancer: -3; IL2 activator: 14; TRHR ag: -1; Epigenetic reg: 4%; MBNL1-CUG inh: -10%; CBFb-RUNX1 inh: 18%

What do the screens show for `C=CCn1c(N)cc(=O)nc1SCC(=O)Nc1ccc(C)cc1`?
TRHR enhancer: 39*; IL2 activator: 0; TRHR ag: 0; Epigenetic reg: 5%; CBFb-RUNX1 inh: 1%

What do the screens show for `CCC(=O)C1=C(c2ccc(F)cc2)N(C(=O)CC)n2c(nnc2C2CCCCC2)S1`?
TRHR enhancer: -2; TRHR ag: 0; Epigenetic reg: 5%

How did BrC(=C\c1ccccc1)/C=N/N1CCN(c2ccccn2)CC1 do in these assays?
TRHR enhancer: 1; IL2 activator: -6; TRHR ag: -1; Epigenetic reg: 22µM*; MBNL1-CUG inh: 13%; CBFb-RUNX1 inh: 9%

Results for Cn1cccc1/C=C1\SC(=O)N(c2ccc(O)cc2)C1=O ?
TRHR enhancer: -2; IL2 activator: 51*; TRHR ag: -1; Epigenetic reg: inconclusive; MBNL1-CUG inh: inconclusive; CBFb-RUNX1 inh: 9%

Results for COC(=O)c1ccc(CSc2nc3ccc(S(N)(=O)=O)cc3[nH]2)cc1 ?
TRHR enhancer: 36*; IL2 activator: 4; TRHR ag: 1; MBNL1-CUG inh: 2%

Results for O=C(Nc1ccccc1)c1ccc(NCCc2ccccc2)c([N+](=O)[O-])c1 ?
TRHR enhancer: -6; IL2 activator: 7; TRHR ag: 0; Epigenetic reg: 13µM*; MBNL1-CUG inh: 0%; CBFb-RUNX1 inh: -2%
